{"source": "PubChem BioAssay AID1220", "about": "(Sanford-Burnham Center for Chemical Genomics, 2008)", "note": "Among all 190,000 compounds or so, about 1,300 (0.68%) were called active. What follows is part of a selection rich in actives, with near analogues and random picks from the rest. Values without a mark were called inactive. Rule as the data show it: active = inhibition above about 50%; inactive = the rest.", "data": [{"molecular_target": "Mannose-6-phosphate isomerase (Homo sapiens) (UniProt P34949)", "sequence (P34949 whole entry, looked up)": "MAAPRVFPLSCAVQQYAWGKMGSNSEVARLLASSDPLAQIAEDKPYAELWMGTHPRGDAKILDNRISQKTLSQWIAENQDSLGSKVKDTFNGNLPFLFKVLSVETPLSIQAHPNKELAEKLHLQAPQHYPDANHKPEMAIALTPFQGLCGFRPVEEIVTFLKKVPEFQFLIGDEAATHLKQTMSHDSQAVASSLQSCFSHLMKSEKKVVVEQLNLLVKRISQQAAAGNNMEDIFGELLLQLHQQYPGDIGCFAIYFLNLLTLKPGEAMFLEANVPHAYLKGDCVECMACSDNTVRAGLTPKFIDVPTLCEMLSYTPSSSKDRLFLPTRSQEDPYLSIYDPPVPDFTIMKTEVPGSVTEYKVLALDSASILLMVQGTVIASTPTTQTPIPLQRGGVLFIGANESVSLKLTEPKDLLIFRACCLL", "test": "human PMI inhibitors, high substrate, primary screen, biochemical, fluorescence intensity, high mannose 6-phosphate (AID 1220)", "details": "recombinant PMI enzyme, coupled fluorescence intensity; at 20 µM; active compounds read high", "values": [{"smiles": "O=C(Oc1cccc(O)c1)C1CCCCC1", "inhibition": "13%"}, {"smiles": "Nc1ccccc1Nc1cc(-c2ccccc2)[nH]n1", "inhibition": "28%"}, {"smiles": "Nc1nc2c(Cl)ccc(Cl)c2s1", "inhibition": "8%"}, {"smiles": "CCCN1CCN(c2nc3c([nH]2)c(=N)ncn3CC(O)CO)CC1", "note": "(centres undefined)", "inhibition": "2.5%"}, {"smiles": "Cc1cc(=O)n2ccccc2c1C#N", "inhibition": "3.5%"}, {"smiles": "CCn1cc(Cl)c(C(=O)Nc2nc3ccccc3n2CCN2CCCCC2)n1", "inhibition": "-2.9%"}, {"smiles": "O=C(CN1CCN(C2CCCCC2)CC1)Nc1ccc(Br)cc1", "inhibition": "-11.2%"}, {"smiles": "O=C(CSc1ncccn1)Nn1cnnc1", "inhibition": "-0.7%"}, {"smiles": "CCCCC1(Cc2ccc(OC)c([N+](=O)[O-])c2)C(=O)N(c2ccccc2)N(c2ccccc2)C1=O", "inhibition": "11%"}, {"smiles": "CCN(C(=O)c1ccc(NC(C)=O)cc1)c1ccccc1C", "inhibition": "-3%"}, {"smiles": "COC(C(=O)Nc1ccc(F)cc1F)c1ccccc1", "note": "(centres undefined)", "inhibition": "0.3%"}, {"smiles": "O=C(Nc1cccc(NC(=O)c2cccnc2)c1)c1cccnc1", "inhibition": "7.6%"}, {"smiles": "CCCCOc1ccc(Br)cc1CSC(=N)N", "inhibition": "-4.3%"}, {"smiles": "COCc1cc(C)nc(SCC(=O)Nc2ccccc2C)c1C#N", "inhibition": "-4.7%"}, {"smiles": "NC(=O)Nn1c(CCC(=O)O)ccc1-c1ccc(Br)cc1", "inhibition": "-6.3%"}, {"smiles": "Cc1cc(C)c(S(=O)(=O)/N=C2/C=C(SCC(=O)O)C(=O)c3ccccc32)cc1C", "inhibition": "-32.3%"}, {"smiles": "O=C(COC(=O)c1cc(=O)c2ccccc2o1)NC1CCCC1", "inhibition": "30.5%"}, {"smiles": "CC1(C)Cc2ccccc2/C(=C/C(=O)N2CCCCCC2)N1", "inhibition": "-22.6%"}, {"smiles": "COCCn1c(C)cc(C(=O)CSc2nc3ccccc3o2)c1C", "inhibition": "-1.7%"}, {"smiles": "COc1cc(SC)ccc1C(=O)N1CCN(c2ccc(O)cc2)CC1", "inhibition": "55.8% (active)"}, {"smiles": "O=C(CN1CCCCCC1)Nc1ccc(F)c(F)c1", "inhibition": "-9.6%"}, {"smiles": "Oc1c(C(c2ccccn2)N2CCC(Cc3ccccc3)CC2)cc(Cl)c2cccnc12", "note": "(centres undefined)", "inhibition": "58.9% (active)"}, {"smiles": "CC(C)C(=O)NC(c1ccco1)c1ccc2cccnc2c1O", "note": "(centres undefined)", "inhibition": "37.8%"}, {"smiles": "CNc1nc2[nH]c(=O)c3c(c2s1)OC(N)=C(C#N)C3c1cccc(F)c1", "note": "(centres undefined)", "inhibition": "54.7% (active)"}, {"smiles": "CCCCN1C(=O)/C(=C(/C#N)C(N)=O)c2ccccc21", "inhibition": "36.9%"}, {"smiles": "C/C(CC(=O)Nc1ccc(Cl)c(C(F)(F)F)c1)=N\\NC(=O)c1cc2ccccc2cc1O", "inhibition": "-5.7%"}, {"smiles": "COc1ccc2c(c1)C(C1C(=O)CCCC1=O)c1ccccc1O2", "note": "(centres undefined)", "inhibition": "2.9%"}, {"smiles": "CN(Cc1ccon1)C(=O)CC1C(=O)NCCN1CC(C)(C)C", "note": "(centres undefined)", "inhibition": "35.3%"}, {"smiles": "CCOc1ccc2nc(NC3=NCN(Cc4ccco4)CN3)nc(C)c2c1", "inhibition": "-0.5%"}, {"smiles": "O=C1CC(c2ccccc2)CC(O)=C1C=NCc1ccccc1Cl", "note": "(centres undefined)", "inhibition": "4.3%"}, {"smiles": "COC(=O)C1=C(C)N(Cc2ccc(C)cc2)C(=O)/C1=C\\c1cc(OC)c(OC)c(OC)c1", "inhibition": "23.1%"}, {"smiles": "Nc1ccc(OCC(O)C[n+]2ccc(CCS(=O)(=O)[O-])cc2)cc1", "note": "(centres undefined)", "inhibition": "53.8% (active)"}, {"smiles": "Cc1cccc(C)c1NC(=O)C(=O)c1cn(C)c2ccccc12", "inhibition": "-8.1%"}, {"smiles": "COc1ccc(-c2nnn(CC(=O)N(Cc3ccccc3Cl)C(C(=O)NCC3CCCO3)c3ccco3)n2)cc1OC", "note": "(centres undefined)", "inhibition": "23.8%"}, {"smiles": "O=C(Nc1ccc2c(c1)CCC2)Nc1ccc2c(c1)OCO2", "inhibition": "11%"}, {"smiles": "O=C(c1ccc(Cl)cc1Cl)N1CCC(c2nc3c(nnn3Cc3ccco3)c(=O)[nH]2)CC1", "inhibition": "14.6%"}, {"smiles": "COc1cccc(C2=Nc3cccc4cccc(c34)N2)c1", "inhibition": "-64.5%"}, {"smiles": "O=C(CN1CCSCC1)N/N=C/c1ccc(F)c(F)c1", "inhibition": "-7.6%"}, {"smiles": "COc1ccc(CNS(=O)(=O)NCc2ccc(OC)c(OC)c2)cc1", "inhibition": "-3.8%"}, {"smiles": "Cc1ccc(C2CC(=O)N3CN(Cc4ccco4)CSC3=C2C#N)cc1", "note": "(centres undefined)", "inhibition": "62.6% (active)"}, {"smiles": "Nc1cc(OCC(F)(F)F)cc([N+](=O)[O-])c1", "inhibition": "-2.2%"}, {"smiles": "CNC(=O)c1ccc(-c2sc3nc(N4CCOCC4)c4c(c3c2N)CC(C)(C)OC4)o1", "inhibition": "48.4%"}, {"smiles": "Cc1ccc(C2NC(=O)NC(O)(C(F)(F)F)C2C(=O)c2ccccc2)o1", "note": "(centres undefined)", "inhibition": "-19.5%"}, {"smiles": "COCCNC(=S)Nc1ccc2nc(N3CCCC3)cc(C)c2c1", "inhibition": "12.4%"}, {"smiles": "COc1ccc(CN2CCN(c3ccccn3)CC2)c(OC)c1", "inhibition": "-6.3%"}, {"smiles": "O=C(NCCNS(=O)(=O)c1ccccc1)N1CCOCC1", "inhibition": "-0.7%"}, {"smiles": "CCOC(=O)C1CCCN(C(=O)Nc2cccc(Cl)c2)C1", "note": "(centres undefined)", "inhibition": "2.6%"}, {"smiles": "CC(=O)Nc1ccc(S(=O)(=O)NNC(=O)COc2cccc3ccccc23)cc1", "inhibition": "1.3%"}, {"smiles": "CN1CCN(Cc2c(O)ccc3cc(Br)ccc23)CC1", "inhibition": "64.6% (active)"}, {"smiles": "CCN1CCc2c(C#N)c(N3CCOCC3)nc(NCc3ccccc3)c2C1", "inhibition": "19.3%"}, {"smiles": "O=C1CNC(=S)N1c1nc(-c2ccccc2)cs1", "inhibition": "0.9%"}, {"smiles": "CC(C)c1ccc(C2=C(O)c3ccccc3C(=O)C2=O)cc1", "inhibition": "22.2%"}, {"smiles": "CCC(CC)COC(=O)C(C#N)c1nc2ccccc2nc1N1CCN(CC)CC1", "note": "(centres undefined)", "inhibition": "17.2%"}, {"smiles": "CCOC(=O)C1=C(N)N2C(=O)C(C)SC2=C(C(=O)OC)C1c1cccc(OC)c1", "note": "(centres undefined)", "inhibition": "2.8%"}, {"smiles": "CN1CCC/C1=C/C=C1\\SC(=S)NC1=O", "inhibition": "53.1% (active)"}, {"smiles": "Nc1[nH]nc2nc(NCc3ccccc3)c3c(c12)CCN(Cc1ccccc1)C3", "inhibition": "3.5%"}, {"smiles": "COc1ccc(NC(=O)c2ccc(-n3cccn3)nc2)cc1", "inhibition": "0.8%"}, {"smiles": "CCN(CC)c1ccc(/C=N/NS(=O)(=O)c2cccc([N+](=O)[O-])c2)cc1", "inhibition": "-83.2%"}, {"smiles": "CCOC(=O)COc1ccc(/C=C/[N+](=O)[O-])c(OCC(=O)OCC)c1", "inhibition": "1.7%"}, {"smiles": "COc1ccc(C(CC(=O)c2ccccc2)CC(=O)c2ccccc2)cc1OC", "inhibition": "4%"}, {"smiles": "COc1cc(C2Nc3ccc4ncccc4c3C3=C2C(=O)CCC3)cc(OC)c1OC", "note": "(centres undefined)", "inhibition": "52.8% (active)"}, {"smiles": "Cc1ccc2cc(S(=O)(=O)NCCCN3CCOCC3)ccc2c1", "inhibition": "4.1%"}, {"smiles": "CCOC(=O)C1CCN(C(=O)c2ccc3c(c2)OCO3)CC1", "inhibition": "11.2%"}, {"smiles": "CCCCC1NC(=S)N(C2CCCCC2)C1=O", "note": "(centres undefined)", "inhibition": "-7.2%"}, {"smiles": "CCOC(=O)CN1C(=O)S/C(=C/c2ccc(N3CCCCC3)o2)C1=O", "inhibition": "24.1%"}, {"smiles": "Cc1c(O)c(CN2CCCCC2)cc2c1oc(=O)c1ccccc12", "inhibition": "1.8%"}, {"smiles": "Cc1ccc(O)c(N=CC2=C(O)c3ccccc3C2=O)c1", "inhibition": "15.3%"}, {"smiles": "C/C(=N\\NC(=O)C(=O)Nc1ccc(C)cc1)c1ccncc1", "inhibition": "-7.3%"}, {"smiles": "Cc1ccc2nc(SCC(=O)Nc3cccc(S(=O)(=O)N(C)C)c3)[nH]c2c1", "inhibition": "10.5%"}, {"smiles": "O=C(O)C1=C[C@@H](c2ccc(Br)cc2)C[C@@H](OCc2ccc(CO)cc2)O1", "inhibition": "-16.7%"}, {"smiles": "CCOc1cc(/C=C2\\N=C(SCC)SC2=O)cc([N+](=O)[O-])c1OC(C)=O", "inhibition": "53.1% (active)"}, {"smiles": "COc1cccc(C=NCC(C)N=Cc2cccc(OC)c2O)c1O", "note": "(centres undefined)", "inhibition": "52.3% (active)"}, {"smiles": "CCOC(=O)c1cc2c(ccn2C)n1Cc1ccccc1C", "inhibition": "22.3%"}, {"smiles": "CCc1nnc(NC(=O)c2ccc(N(C)S(=O)(=O)c3ccccc3)cc2)s1", "inhibition": "-6.4%"}, {"smiles": "CN(C)C(=O)C1(c2ccccc2)CCN(S(=O)(=O)c2ccccc2)CC1", "inhibition": "14.9%"}, {"smiles": "O=C(CCCNC(=O)/C(=C\\c1ccc(F)cc1)NC(=O)c1ccccc1)OCc1ccccc1", "inhibition": "3.3%"}, {"smiles": "CCCCn1c(NC(C)=O)c(C#N)c2nc3ccccc3nc21", "inhibition": "57% (active)"}, {"smiles": "Cc1cccc(N2CCN(C(=S)Nc3ccc4nc(N5CCN(C)CC5)cc(C)c4c3)CC2C)c1", "note": "(centres undefined)", "inhibition": "17.5%"}, {"smiles": "CCOc1cc(N2CCOCC2)c(OCC)cc1NC(=O)c1cc(C)cc(C)c1", "inhibition": "40.8%"}, {"smiles": "CCOC(=O)C1(Cc2cccc(F)c2)CCN(C(=O)C2CCCO2)CC1", "note": "(centres undefined)", "inhibition": "-13.3%"}, {"smiles": "O=C(Cn1nnc(-c2ccccc2F)n1)Nc1cccc2ncccc12", "inhibition": "-0.5%"}, {"smiles": "COc1ccc(OCCNc2cc(N3CCOCC3)ccc2[N+](=O)[O-])cc1", "inhibition": "5.4%"}, {"smiles": "COc1cc2cnc(Cl)nc2cc1OC", "inhibition": "54.8% (active)"}, {"smiles": "Cc1nn(-c2nc3ccccc3s2)c(N)c1-c1ccc(Cl)cc1", "inhibition": "-4.7%"}, {"smiles": "FC(F)Oc1ccc(/C=N/c2c(-c3ccc(OC(F)F)cc3)nc3n2CCS3)cc1", "inhibition": "1.9%"}, {"smiles": "CC(=O)Nc1cc(N=Cc2ccc(O)cc2O)c(Cl)cc1Cl", "inhibition": "44.8%"}, {"smiles": "CCN(CC)S(=O)(=O)c1cc(-c2nnc(-c3ccc(Br)cc3)o2)ccc1Cl", "inhibition": "3.4%"}, {"smiles": "COC(=O)c1ccccc1NC(=O)c1ccc(-c2cccc(Cl)c2)o1", "inhibition": "6.9%"}, {"smiles": "CCOC(=O)C1=C(CSc2nc(C)cc(C)c2C#N)OC(N)=C(C#N)C1c1ccccc1", "note": "(centres undefined)", "inhibition": "47%"}, {"smiles": "CCN(CC)C(=O)c1ccc(Cn2cc([N+](=O)[O-])cn2)o1", "inhibition": "0%"}, {"smiles": "Oc1ccc(NCc2ccccc2OCc2ccccc2)cc1", "inhibition": "47.7%"}, {"smiles": "COc1ccc(-n2c(N)c(C#N)c3ccc([N+](=O)[O-])cc3c2=O)cc1", "inhibition": "52.3% (active)"}, {"smiles": "COc1ccc(S(=O)(=O)N2CCN(CC(=O)Nc3ccc(F)c(F)c3)CC2)cc1", "inhibition": "-16.5%"}, {"smiles": "OC(COC1CCCCC1)CN1CCN(c2ccccc2)CC1", "note": "(centres undefined)", "inhibition": "10.6%"}, {"smiles": "COc1cc2nc3c4ccccc4n(CC#N)c3nc2cc1OC", "inhibition": "-0.4%"}, {"smiles": "CCC(=O)N(C1=C(NC(C)C)C(=O)c2ccccc2C1=O)C(C)C", "inhibition": "58.2% (active)"}, {"smiles": "O=C(CCc1nnc(CCCc2ccccc2)o1)NCCc1ccccc1", "inhibition": "-1.7%"}, {"smiles": "N#CC1(C#N)CC(C=O)=C(N)C1(C#N)CC(=O)C12CC3CC(CC(C3)C1)C2", "note": "(centres undefined)", "inhibition": "32.5%"}, {"smiles": "CC1(C)CC(CC(=O)O)(c2ccc(F)cc2)CCO1", "note": "(centres undefined)", "inhibition": "3%"}]}]}
